Rows were chosen to be rich in hits. Some 2.7% of all compounds tested hit in one or more screens of this group.
MsrA inhibitor: inhibits bovine methionine sulfoxide reductase A | inhibition, % at 15.5 µM | purified bovine MsrA, absorbance read-out | hit rate 0.75% among 360,000;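 further: 0% = vehicle wells with enzyme and 100% = reference inhibitor wells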
rCAG RNA binder: r(CAG) repeat RNA binding; hit rate 1.3% among 370,000; TO-PRO-1 dye displacement fluorescence; AID 651821; inhibition, % at 3 µM;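 active means inhibition above the plate cutoff, the mean of all test compounds on that plate plus 3 SD, cut at about 35% in these data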;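 further: 0% = DMSO alone and 100% = 100 µM mitoxantrone as full dye displacement; higher means more dye released from RNA so lower well fluorescence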
bovine MsrA act: bovine methionine sulfoxide reductase A activation. purified bovine MsrA, absorbance read-out. activation, % at 10.6 µM. hit rate 0.3% among 360,000; in the data active means activation above about 7.5%;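 further: 0% = vehicle and 100% = reference activator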
NadD block: NadD (S. aureus) enzyme inhibition; purified NadD enzyme, colorimetric absorbance read-out; inhibition, % at 20 µM; hit rate 0.78% among 360,000; in the data active means inhibition above about 26%
NadD conf: confirmation of Staphylococcus aureus NadD inhibitors. shares compounds with NadD block. purified S. aureus NadD, colorimetric enzyme assay. inhibition, % at 20 µM. hit rate 13% among 2,000; in the data active means inhibition mostly above about 42%, no sharp cut-off; inactive means mostly below about 42%
MsrA inh confirm: bovine MsrA inhibition, confirmed. AID 651822. shares compounds with MsrA inhibitor. purified bovine MsrA, absorbance read-out. hit rate 41% among 2,300. inhibition, % at 15.5 µM;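 further: coupled to thioredoxin reductase with NADPH and selenocystamine and DMSO as substrate; 0% = vehicle only and 100% = full effect of reference inhibitor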
Numbers without * were called inactive; / = not tested or not shown; ! = a repeat was not active. Unless noted, no stated cut-off is given here; in the data, active means inhibition above about 4.5%; inactive means the rest.

SMILES | MsrA inhibitor | rCAG RNA binder | bovine MsrA act | NadD block | NadD conf | others
CCOc1ccc(S(=O)(=O)N2CCN(S(=O)(=O)c3ccc(C)c(C)c3)CC2)cc1 | 1 | 0 | -14 | 1 | /
Cc1ccccc1-n1c(=O)/c(=C\c2ccco2)s/c1=C(/C#N)C(=O)Nc1ccccc1 | 0 | 13 | -4 | 22 | /
COc1cc(OC)cc(C2=Cc3ccccc3C(CC(=O)c3ccco3)N2c2ccc(-c3cccnc3)cc2)c1 (centres undefined) | 3 | 14 | -3 | 35* | 36
Cc1cscc1-c1ccc(C(=O)Nc2c(C)cccc2C)o1 | 1 | 8 | -2 | 31* | 38
Cc1ccc(OCc2ccc(C(=O)Nc3nc4ccccc4n3Cc3ccccc3)o2)c([N+](=O)[O-])c1 | -1 | 2 | 0 | 34* | 7
Cc1cc([N+](=O)[O-])c2[nH]c(C(=O)N/N=C/c3ccccc3C(=O)O)c(-c3ccccc3)c2c1 | 0 | 10 | -3 | 34* | 6
COc1ccc(Nc2nnc(-c3ccc(C(N)=O)cc3)c3ccccc23)cc1 | 3 | 2 | -1 | -4 | /
Oc1ccc(C[C@H]2CNC(=S)N2C[C@H]2CCCN2C[C@H](Cc2ccccc2)N2C[C@H](Cc3ccc(O)cc3)N(CC3CCCCCC3)C2=S)cc1 | -1 | 17 | -3 | 43* | 14
O=C(/C=C/c1ccc(Cl)c([N+](=O)[O-])c1)Nc1ccc(N2CCCC2)cc1 | 0 | 17 | -5 | 42* | 0
C/C(=N\NC(=O)c1ccc(OC2OCCOC2Oc2ccc(C(=O)N/N=C(\C)c3ccncc3)cc2)cc1)c1ccncc1 (centres undefined) | 1 | 8 | 0 | 32* | 11
COc1cccc(CN2CC(C(=O)N3CCN(c4ccc(Cl)cc4)CC3)CCC2=O)c1 (centres undefined) | 0 | -6 | -1 | 4 | /
Cc1cccn2c(=O)c3cc(S(=O)(=O)c4ccc(F)cc4)c(=N)n(Cc4ccco4)c3nc12 | 0 | 5 | -4 | 35* | 7
O=C(c1ccco1)N(Cc1cccnc1)C(c1ccccc1)c1nc2ccccc2[nH]1 (centres undefined) | -1 | 5 | -1 | -1 | /
Cn1c(-c2ccc(C=O)s2)nc2c3ccccc3c3ccccc3c21 | -1 | 14 | 1 | 50* | 11
O=C(Cn1nnc(-c2ccccc2)n1)N/N=C/c1cc([N+](=O)[O-])ccc1O | 0 | 7 | -1 | -2 | /
Cc1cc(C)cc(N=Cc2ccc([N+](=O)[O-])s2)c1 | 3 | -1 | 5 | 0 | /
COc1cc(C(O)c2nc(-c3ccccc3OC)cs2)ccc1F (centres undefined) | 0 | 1 | -7 | 1 | /
CC1(c2ccc(Cl)cc2Cl)NC(=O)N(CC(=O)NCCC2=CCCCC2)C1=O (centres undefined) | 0 | 3 | -1 | 2 | /
CCN(CC)C(=O)Oc1cc2c(-c3cc4cccc(OC)c4o3)cc(=O)oc2cc1C | 0 | 8 | -3 | -1 | /
O=C(Nc1ccc(N2CCCC2)cc1)c1cc(Cl)ccc1Cl | 1 | 14 | -2 | 52* | 12
Cc1ccc(Cn2ncc(Cl)c(Cl)c2=O)cc1 | -1 | 0 | -2 | -3 | /
N=C1S/C(=C\c2cccc3ccccc23)C(=O)N1c1ccc(F)cc1 | 0 | 7 | -4 | 33* | 5
O=C(CSc1n[nH]c(-c2cccs2)n1)N1CCN(S(=O)(=O)c2ccc3ccccc3c2)CC1 | 0 | 12 | 2 | 47* | 29
Cc1[nH]c2ccccc2c1/C=C/c1nc2ccccc2c(=O)n1-c1ccc([N+](=O)[O-])cc1 | 0 | 6 | -2 | 34* | 7
O=C(COC(=O)c1cccs1)NCc1ccco1 | 0 | 6 | 0 | -2 | /
SMILES | MsrA inhibitor | rCAG RNA binder | bovine MsrA act | NadD block | NadD conf | others
CC(C)(C)S(=O)N1Cc2cc(C(=O)NCc3ccc4c(c3)OCO4)nc(-c3cccc(-c4cc5ccccc5o4)c3)c2[C@@H]1CCO (some centres undefined) | 0 | 16 | -2 | 33* | 6
CNc1cnc(-c2ccc(C(=O)N3CCOCC3)cc2)cn1 | 2 | 2 | -2 | -3 | /
COc1cc(NS(C)(=O)=O)ccc1Nc1c2ccccc2nc2ccccc12 | -1 | 3 | -5 | -6 | /
O=C1O[C@H]([C@@H](O)CO)C(O)=C1O | 2 | -2 | -1 | 35* | 2
COc1cc(OC)cc(-c2c(C#Cc3ccsc3)c3cc(-c4cccc5[nH]cc(C=O)c45)ccc3n2C)c1 | 4.9* | 20 | -11 | 46* | 29 | MsrA inh confirm=3
CCN(CC)S(=O)(=O)c1cc(NC(=O)COC(=O)c2ccc(NC(=O)CC#N)cc2)ccc1C | -1 | 23 | 4 | 33* | 14
CC1(C(=O)NS(=O)(=O)C2CC2)CCCN(C(=O)c2ccccc2OC(F)(F)F)C1 (centres undefined) | -1 | 4 | 1 | 6 | /
CCn1c(O)c(N=NC(=O)CNC(=O)c2ccco2)c2ccccc21 | 1 | 2 | -7 | -6 | /
O=[N+]([O-])c1ccc(N2CCCCCC2)c([N+](=O)[O-])c1 | 1 | -2 | -6 | -5 | /
NC(=O)CC(NC(=O)Cc1ccc(Br)cc1)c1ccc(N2CCN(c3ccccc3)CC2)c([N+](=O)[O-])c1 (centres undefined) | 1 | 9 | -3 | 0 | /
COc1ccccc1-c1cc2nc(-c3ccccc3)cc(N3CCN(C(=O)c4ccoc4)CC3)n2n1 | 2 | 10 | -3 | 47* | 32
NCCc1nnc(SCc2ccc(F)cc2)o1 | -1 | 2 | -4 | 1 | /
FC(F)(F)c1ccc(CN2C[C@@H]3C(c4ccc(C(F)(F)F)cc4)C4(c5cccnc5)CC3(C4)[C@H]2c2ccccc2)cc1 (some centres undefined) | 0 | -1 | -4 | 38* | 22
Cc1c(N=C2N=C(NC(=O)c3cccs3)c3ccccc32)c(=O)n(-c2ccccc2)n1C | 1 | 0 | 1 | 31* | 12
C[c-]1[c-](C)[c-](C)[c-](C)[c-]1C.[Fe].c1cc2nccc(N3CCCC3)[c-]2c1 (centres undefined) | 0 | 9 | -2 | 75* | 32*!
O=C(Nc1nnc(C2CC2)s1)c1ccc(Cl)c(S(=O)(=O)N2CCc3ccccc3C2)c1 | 0 | 8 | -3 | 33* | -1
CN(C)c1cccc(N=C2C=C(N3CCOCC3)CC(C)(C)C2)c1 | 3 | -4 | -5 | 16 | /
Cc1cc(-c2csc(NC(=O)c3ccccc3C(F)(F)F)n2)c(C)n1Cc1ccccc1 | 2 | 19 | -3 | 33* | 20
Cc1nonc1NC(=O)CSc1nc2cc(Cl)ccc2c2c1CCCC2 | / | / | -4 | 30* | 12
CCN1CCN(Cc2ccc(NC(=O)c3cc(NC(=O)c4cncc(-c5cccs5)c4)cc(OC)c3)cc2C(F)(F)F)CC1 | 0 | 15 | 0 | 34* | 11

Bioassay records: PubChem, several laboratories
